In all, about 370,000 compounds went through this assay and about 2,400 (0.65%) were called active. The list comes from a sample in which actives are over-represented; it also holds similar structures and randomly drawn compounds. A number with no mark means an inactive call.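 Rule for the calls: active = inhibition above the screen-wide mean plus 3 SD (cut at about 13% in these data); inactive = the rest.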

The test system of this experiment is HIV-1 integrase (with human LEDGF/p75). Briefly: blockers of LEDGF/p75-dependent integrase strand transfer – biochemical, TR-FRET, high throughput, primary screen (AID 743269).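 Note: signal is the Cy5 over europium emission ratio at 671 and 618 nm; 0% = plate median of compound wells.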 The note with it: TR-FRET IN-LEDGF/p75 DNA integration, Eu/Cy5; at 3.7 µM; active compounds read high.
As for `COP(=O)(Sc1ccccc1)C(Cc1ccccc1)NC(=O)OCc1ccccc1` (stereo not given), the inhibition is 4.08%.

Consider `C[N+]12CN3CN(CN(C3)C1)C2`, for which the inhibition was -0.49%.

`Cc1ccccc1CCC[C@@H](CC1CCCCC1)CN(C)C(=O)Oc1ccccc1`: the inhibition was -1.47%.

For `Cc1cc(/C=C2/C(=O)NC(=O)N(Cc3ccco3)C2=O)c(C)n1-c1ccc(C(=O)O)cc1`, the inhibition is 86% (active).

Take `Cc1cc(C=C2C(=O)NC(=O)NC2=O)c(C)n1-c1ccncc1`: the inhibition was 3.8%.

As to `Clc1ccc([C@@H]2CC3CCC2N3)cn1` (stereo not given in full), the inhibition was 4.15%.

On to `COc1cc(OC)cc(C(=O)NCCN2CCC3(CC2)C(=O)NCN3c2ccccc2)c1`, for which the inhibition is 4.72%.

For `Brc1ccc2c(c1)CNCc1cnnn1-2`, the inhibition was 6.88%.

Regarding `Cc1c(C(=O)O)cccc1-n1c(C)cc(/C=C2\C(=O)NC(=O)N(c3ccc4c(c3)OCO4)C2=O)c1C`, the inhibition is 15.4% (active).

`O=C(N/N=C/c1c(O)n(C2CC2)c(=S)[nH]c1=O)c1ccccc1`: the inhibition was -7.23%.

For the compound `CCOC(=O)c1c(N)n(Cc2ccccc2)c2nc3ccccc3nc12`, the inhibition is 32.8% (active).

Regarding `O=S(=O)(c1ccccc1)N1CCC2CCNC2C1` (stereo not given), the inhibition was 5.81%.

With `O=C1NC(=O)N(Cc2ccco2)C(=O)/C1=C\c1ccc(-c2ccc(F)cc2)o1`, the inhibition was 73.2% (active).

For the compound `CS(=O)(=O)N1CCC2CCNC2C1` (stereo not given), the inhibition was -2.54%.

As to `CCOc1cccc(=NC2CCCCC2)c2c(C)[nH]c(C)c12`, the inhibition was 36.3% (active).

`CCOC(=O)c1cccc(C2=C(CNC(=O)c3ccncc3)[C@H]3CC[C@@H](C2)N3Cc2ccccc2)c1`: the inhibition was -5.73%.

Turning to `COC(=O)C(O)(c1ccc(NC(=O)c2ccco2)c(OC)c1)C(F)(F)F` (stereo not given), the inhibition was -2.33%.

As to `CCC(C)(O)C(=O)OC1C(=O)OC2CC3C(C)=CC(=O)C(O)C3(C)C3C4(O)OCC23C1C(C)C4O` (stereo not given), the inhibition was -3.3%.

For the compound `Cc1ccnc(-n2c(C)cc(/C=C3\C(=O)NC(=S)N(C)C3=O)c2C)c1`, the inhibition is 1.59%.

Turning to `COc1ccc(N2C(=O)/C(=C/c3ccco3)C(=O)NC2=S)cc1`, the inhibition was 59.1% (active).

Turning to `O=P(OC1=CCCCC1)(c1ccccc1)c1ccccc1`, the inhibition is 6.63%.

For `CCN1C(=O)C(=Cc2c(C)n(CC(=O)NCC3CCCO3)c3ccccc23)C(=O)N(CC)C1=S` (stereo not given), the inhibition was -2.24%.

For `COc1cc(Cn2c(N)c(C(=O)NCc3ccco3)c3nc4ccccc4nc32)cc(OC)c1OC`, the inhibition was 1.57%.

Regarding `CO[C@H]([C@H](C)/C=C/N(C)C=O)[C@@H](C)C(=O)CC[C@H](C)[C@H](O)[C@H](C)[C@H]1OC(=O)/C=C/C(C)=C/[C@H](O)[C@H](OC)C[C@@H]2C=CC[C@@H](C[C@H](OC)[C@@]3(CO3)[C@@H](OC)C[C@@H](OC)[C@@H]1C)O2`, the inhibition was 0.17%.

In the case of `CCN(CC)C(=O)[C@@H]1C=C2c3cccc4[nH]c(Br)c(c34)C[C@H]2N(C)C1`, the inhibition was 1.36%.

On to `Cc1cccc(-n2c(O)c(C=NC34CN5CN(CN(C5)C3)C4)c(=O)[nH]c2=O)c1`, for which the inhibition was -3.72%.

In the case of `Cc1cc(N2CCNC[C@@H]2C)ccc1N1CC[C@H](O)C1`, the inhibition was 7.07%.

As to `CCC(C)NC1(c2ccccc2)CCCCC1` (stereo not given), the inhibition is 2.52%.

Take `CC(C)Nc1nc(Cl)nc(NC(C)C)n1`: the inhibition was -1.42%.

As for `COc1ccc2c(c1)[C@@]13CCCCC1[C@@H](C2)NCC3` (stereo not given in full), the inhibition was -1.92%.
